Mtb UGM inh: inhibitors of M. tuberculosis UDP-galactopyranose mutase. P9WIQ1. purified UGM, fluorescence polarization probe displacement. inhibition, % at 10 µM. 0.06% of 320,000 active. AID 504406; in the data active = inhibition above about 10%, passing the limit was not always enough; inconclusive = no clear call, values can overlap the other calls
TcdB GH inh: blocks C. difficile toxin B glycohydrolase activity; inhibition, % at 9.99 µM; TcdB glycohydrolase enzymatic assay, plate reader; P18177; AID 652162; 0.24% of 350,000 active; in the data active = inhibition above about 10%
RecA intein inh: inhibitors of M. tuberculosis RecA intein splicing; P9WHJ3; cell-free RecA intein splicing, fluorescence; inhibition, % (test concentration not listed); 0.75% of 290,000 active; AID 2221; in the data active = inhibition above about 30%; inconclusive = no clear call, values can overlap the other calls;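 also: 0% = vehicle wells and 100% = reference inhibitor control wells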
MazEF act: increases E. coli MazEF RNase cleavage of RNA. P0AE70. FAM/BHQ RNA-DNA oligo cleavage fluorescence, 5 h. activation, % at 20 µM. 0.32% of 350,000 active. AID 504720; in the data active = activation above about 50%
Rv3671c inh: Rv3671c (M. tuberculosis) protease inhibition | P9WHR9 | AID 2606 | 0.048% of 320,000 active | inhibition, % at 5.96 µM; in the data active = inhibition above about 38%;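 also: extracellular domain of Rv3671c used as enzyme; 0% = enzyme with DMSO and 100% = no enzyme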
Target sequence (P9WHR9 whole entry, looked up, the tested form may be a part): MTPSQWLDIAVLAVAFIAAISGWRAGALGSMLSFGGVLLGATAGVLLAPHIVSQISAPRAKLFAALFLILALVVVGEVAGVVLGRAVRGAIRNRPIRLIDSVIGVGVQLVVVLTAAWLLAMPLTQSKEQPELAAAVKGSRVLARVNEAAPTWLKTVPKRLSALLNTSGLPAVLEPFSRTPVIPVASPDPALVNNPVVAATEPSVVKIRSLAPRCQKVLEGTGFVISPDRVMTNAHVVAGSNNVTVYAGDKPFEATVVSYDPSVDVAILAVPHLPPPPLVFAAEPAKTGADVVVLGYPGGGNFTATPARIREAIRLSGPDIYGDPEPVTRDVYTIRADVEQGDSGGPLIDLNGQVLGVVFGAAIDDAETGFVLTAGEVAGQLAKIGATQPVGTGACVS
Mtb betalactam: beta-lactam sensitization of Mtb H37Rv; M. tuberculosis H37Rv growth with meropenem, percent inhibition; inhibition, % at 25 µM; 0.27% of 330,000 active;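 also: growth measured after seven days incubation then overnight dye step; 0% = bacteria only wells and 100% = bacteria with antibiotic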
GFP chromophore: counter-screen: blocks GFP chromophore formation | AID 434968 | shares compounds with RecA intein inh | cell-free GFP chromophore formation, fluorescence | EC50, µM | 83% of 2,100 active
An asterisk follows results filed as active; ? = inconclusive; · = no result shown. A selection: hits, their analogues and other compounds. The true share with any hit is near 0.97%. Unless noted, no rule for the calls is given here.

SMILES | Mtb UGM inh | TcdB GH inh | RecA intein inh | MazEF act | Rv3671c inh | Mtb betalactam | GFP chromophore
COc1cc(/C=N\NC(=O)c2ccccc2F)ccc1Oc1ccc([N+](=O)[O-])cn1 | 2 | 2 | 34* | 15 | 8 | 9 | >38
CN1C(=O)c2cc(NC(=O)Nc3ccc(Cl)cc3)ccc2OC[C@H]2O[C@@H](CC(=O)O)CC[C@H]21 | · | 3 | · | · | · | · | ·
C/C(=N/NS(=O)(=O)c1ccc(Br)cc1)c1c[nH]c2ccccc12 | -1 | 0 | -3 | 33 | -5 | 1 | ·
CCCC#Cc1ccc([C@@H]2[C@H](CO)N3C(=O)CN(C(=O)CN4CCOCC4)C[C@@H]23)cc1 | · | -3 | · | · | · | · | ·
O=C(NC1CCCC1)C(c1ccc(F)cc1)N(Cc1ccc(F)cc1)C(=O)CCl (configuration not stated) | 2 | 1 | 56* | 4 | -8 | -1 | 1.8*
COc1cc(C(c2c(C)[nH][nH]c2=O)c2c(C)[nH][nH]c2=O)cc([N+](=O)[O-])c1O | 7 | -10 | 97* | 1 | -2 | 1 | 0.45*
Cc1cccc(N2C(=O)C(Cl)=C(N3CCOCC3)C2=O)c1 | 0 | 3 | 87* | 2 | 0 | ? | 4.5*
COc1ccc(Cc2nccc3cc(OC)c(OC)cc23)cc1OC | 3 | -2 | 93* | -8 | -25 | 5 | 7.3*
CCc1ccc(N2C(=O)C(Cl)=C(N3CCOCC3)C2=O)cc1 | 6 | 0 | 78* | -3 | -20 | 83 | 5.3*
COc1cc2c(cc1O)CC1c3c(cc(O)c(OC)c3-2)CCN1C (configuration not stated) | 0 | -10 | -5 | 8 | 0 | 0 | ·
COc1ccc(C#Cc2ccc3c(c2)O[C@H](CN(C)C(C)=O)[C@@H](C)CN([C@@H](C)CO)S3(=O)=O)cc1 | · | 1 | · | · | · | · | ·
O=c1cc(-c2ccccc2)[nH][nH]1 | 1 | 4 | 97* | 3 | -43 | 9 | 2.2*
O=C(Nc1ccc2c(c1)[C@@H]1C[C@@H](CC(=O)N3CCCCC3)O[C@@H](CO)[C@@H]1O2)c1cccnc1 | · | 1 | · | · | · | · | ·
Cc1nc2ccccc2nc1OCC(=O)Nc1ccc(F)cc1 | 1 | 12* | 2 | 7 | -8 | -10 | ·
CO[C@@H]1CN(C)C(=O)c2cc(NC(=O)CC(F)(F)F)ccc2OC[C@@H](C)N(CC2CC2)C[C@@H]1C | · | 1 | · | · | · | · | ·
COc1ccc(NC(=O)/C(Cl)=C(/Cl)S(=O)(=O)Cc2ccc(C)cc2)cn1 | · | · | 89* | 10 | · | · | 6.7*
COC(=O)c1cc([N+](=O)[O-])c(-n2ccnc2)c([N+](=O)[O-])c1 | 0 | 1 | 71* | 7 | 6 | 9 | 11*
CSc1nc(-c2ccccc2)nn1C(=O)c1ccc(Cl)cc1 | 0 | · | 57* | 3 | -3 | 33 | >38
CCCOc1ccc(C2C(C#N)=C(N)Oc3nc[nH]c(=O)c32)cc1OC (configuration not stated) | 3 | · | 0 | -1 | 0 | 2 | ·
O=C(O)c1[nH]c2ccccc2c1C(c1cc(Br)ccc1O)c1c(C(=O)O)[nH]c2ccccc12 | 4 | 1 | · | -1 | 16 | -1 | ·
O=C(Nc1ccc(Cl)cc1)N[C@H]1CC[C@@H](CCNS(=O)(=O)c2ccccc2F)O[C@H]1CO | · | -1 | · | · | · | · | ·
Cc1sc2ncnc(Sc3nnnn3-c3ccccc3)c2c1C | -2 | · | 34* | -3 | -4 | 64 | 18*
CN(C)CC/C=C1\c2ccccc2Sc2ccc(Cl)cc21 | 4 | 3 | 4 | 19 | 4 | 80 | ·
O=C(Cc1ccccc1)N1C[C@H]2[C@@H](c3ccccc31)[C@@H](CO)N2C(=O)C1CCOCC1 | · | 0 | · | · | · | · | ·
O=C1/C(=C\c2cc([N+](=O)[O-])ccc2O)SC(=S)N1Cc1ccc(Cl)cc1 | -4 | 6 | 52* | -34 | -183 | 24 | 35*
c1ccc(CCNCc2cccs2)cc1 | -1 | 1 | 33* | 1 | · | -3 | >38
O=c1oc(-c2ccccc2)cc2ccccc12 | · | 6 | · | · | · | · | ·

Source: PubChem
